In PubChem BioAssay AID1159580 (chemical genetic matrix, 2015):
Where “and” joins values, the source holds several entries; their conditions need not be identical. Equal entries are not always repeated. In all, about 5,500 compounds went through this assay and about 2,000 (36%) were called active. Not shown: some 18% with an inconclusive outcome. Rule as the data show it: active = normalized growth mostly below about 0.91 (no sharp cut-off); inconclusive = no clear call, values can overlap the other calls; inactive = mostly above about 0.92. This is one part of the list.

Assay: chemical genetic growth profiling, strain panel (AID 1159580);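 also: tested at 20 µM; growth read once vehicle control cultures reached saturation at 30 °C; 1 = growth at the plate median or of vehicle wells; lower values mean less growth of the strain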
Settings: S. cerevisiae deletion strains, growth OD

Measured: normalized growth

CC(C)[C@@H]1CC[C@@H](C)C[C@H]1O
inactive: locus YAL021C, strain ccr4, stronger effect = lower value 0.968 | locus YAL026C, strain drs2, stronger effect = lower value 0.987 | locus YAL030W, strain snc1, stronger effect = lower value 0.984 | locus YBL061C, strain skt5, stronger effect = lower value 1.01 | locus YBR009C, strain hhf1, stronger effect = lower value 0.998 | locus YBR021W, strain FUR4, stronger effect = lower value 1.03 | locus YBR023C, strain chs3, stronger effect = lower value 1.01 | locus YBR171W, strain sec66, stronger effect = lower value 0.973 | locus YBR229C, strain ROT2, stronger effect = lower value 1.01 | locus YBR231C, strain swc5, stronger effect = lower value 0.988 | locus YBR279W, strain paf1, stronger effect = lower value 0.998 | locus YCL011C, strain gbp2, stronger effect = lower value 0.982 | locus YCL016C, strain dcc1, stronger effect = lower value 0.995 | locus YCL029C, strain bik1, stronger effect = lower value 1.01 | locus YCL061C, strain MRC1, stronger effect = lower value 0.986 | locus YCL069W, strain vba3, stronger effect = lower value 0.973 | locus YCR088W, strain abp1, stronger effect = lower value 0.979 | locus YDL005C, strain med2, stronger effect = lower value 0.98 | locus YDL035C, strain GPR1, stronger effect = lower value 1.02 | locus YDL040C, strain nat1, stronger effect = lower value 0.979 | locus YDL074C, strain BRE1, stronger effect = lower value 0.997 | locus YDL101C, strain DUN1, stronger effect = lower value 1.01 | locus YDL134C, strain PPH21, stronger effect = lower value 1.01 | locus YDL185W, strain tfp1, stronger effect = lower value 1.02 | locus YDL192W, strain arf1, stronger effect = lower value 1.02 | locus YDR001C, strain nth1, stronger effect = lower value 0.978 | locus YDR069C, strain doa4, stronger effect = lower value 0.992 | locus YDR101C, strain arx1, stronger effect = lower value 0.996 | locus YDR137W, strain rgp1, stronger effect = lower value 0.898 | locus YDR150W, strain NUM1, stronger effect = lower value 1.01 | locus YDR159W, strain sac3, stronger effect = lower value 0.964 | locus YDR162C, strain NBP2, stronger effect = lower value 1.02 | locus YDR195W, strain ref2 0.986 | locus YDR297W, strain sur2, stronger effect = lower value 0.984 | locus YDR318W, strain mcm21, stronger effect = lower value 1.02 | locus YDR334W, strain swr1, stronger effect = lower value 0.951 | locus YDR335W, strain msn5, stronger effect = lower value 0.984 | locus YDR388W, stronger effect = lower value 1.01 | locus YDR392W, strain spt3, stronger effect = lower value 0.958 | locus YDR502C, strain sam2, stronger effect = lower value 1.01 | locus YEL003W, strain gim4, stronger effect = lower value 0.989 | locus YEL037C, strain rad23, stronger effect = lower value 0.968 | locus YEL061C, strain CIN8 (second series), stronger effect = lower value 0.963 | locus YEL061C, strain CIN8, stronger effect = lower value 1.01 | locus YER015W, strain faa2, stronger effect = lower value 0.996 | locus YER016W, strain bim1, stronger effect = lower value 0.992 | locus YER110C, stronger effect = lower value 1.03 | locus YER111C, strain swi4, stronger effect = lower value 0.961 | locus YER155C, strain BEM2 (second series), stronger effect = lower value 0.94 | locus YER155C, strain BEM2, stronger effect = lower value 1.01 | locus YER167W, strain BCK2, stronger effect = lower value 1.02 | locus YFR010W, strain ubp6, stronger effect = lower value 0.989 | locus YGL078C, strain dbp3, stronger effect = lower value 1.02 | locus YGL086W, strain mad1, stronger effect = lower value 1.01 | locus YGL167C, strain pmr1, stronger effect = lower value 1 | locus YGL173C, strain kem1, stronger effect = lower value 0.999 | locus YGL227W, strain vid30, stronger effect = lower value 0.981 | locus YGL240W, strain doc1, stronger effect = lower value 0.995 | locus YGL248W, strain PDE1, stronger effect = lower value 0.992 | locus YGL253W, strain hxk2, stronger effect = lower value 0.995 | locus YGR078C, strain PAC10, stronger effect = lower value 0.975 | locus YGR135W, strain pre9, stronger effect = lower value 1.04 | locus YGR229C, strain SMI1, stronger effect = lower value 1.03 | locus YGR252W, strain gcn5, stronger effect = lower value 1.03 | locus YHR013C, strain ard1, stronger effect = lower value 1.03 | locus YHR027C, strain rpn1, stronger effect = lower value 0.996 | locus YHR030C, strain SLT2, stronger effect = lower value 1.01 and 0.979 | locus YHR079C, strain IRE1 (second series), stronger effect = lower value 1.01 | locus YHR079C, strain IRE1, stronger effect = lower value 0.991 | locus YHR094C, strain hxt1, stronger effect = lower value 1.02 | locus YHR129C, strain ARP1, stronger effect = lower value 1.01 | locus YHR142W, strain chs7, stronger effect = lower value 0.988 | locus YHR200W, strain rpn10, stronger effect = lower value 1.02 | locus YIL066C, strain RNR3, stronger effect = lower value 0.994 | locus YIL073C, strain SPO22, stronger effect = lower value 1.09 | locus YIL125W, strain kgd1, stronger effect = lower value 1.01 | locus YIR030C, strain dcg1, stronger effect = lower value 1.01 | locus YJL092W, strain hpr5, stronger effect = lower value 0.977 | locus YJL095W, strain BCK1 (second series), stronger effect = lower value 0.986 | locus YJL095W, strain BCK1, stronger effect = lower value 0.972 and 0.985 | locus YJL115W, strain asf1, stronger effect = lower value 0.981 | locus YJL129C, strain trk1, stronger effect = lower value 0.937 | locus YJL134W, strain LCB3, stronger effect = lower value 1.01 | locus YJL154C, strain vps35, stronger effect = lower value 0.972 | locus YJL164C, strain tpk1, stronger effect = lower value 0.998 | locus YJL166W, strain qcr8, stronger effect = lower value 0.986 | locus YJL168C, strain set2, stronger effect = lower value 1.01 | locus YJL187C, strain SWE1 (second series), stronger effect = lower value 0.984 | locus YJL187C, strain SWE1, stronger effect = lower value 0.99 | locus YJR043C, strain POL32, stronger effect = lower value 1.02
